Measurements reported in PubChem BioAssay AID1159580 (chemical genetic matrix, 2015).
Where “and” joins values, the source holds several entries; their conditions need not be identical. Equal values may be shown once. About 2,000 (36%) of roughly 5,500 compounds were called active. Inconclusive results (about 18%) are left out. No stated cut-off is given here; in the data, active means normalized growth mostly below about 0.91 (no sharp cut-off); inconclusive means no clear call, values can overlap the other calls; inactive means mostly above about 0.92. The list shows a part of the results.

Assay: chemical genetic growth profiling, strain panel (AID 1159580);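 further: tested at 20 µM; growth read once vehicle control cultures reached saturation at 30 °C; 1 = growth at the plate median or of vehicle wells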
Conditions: growth OD

Measured: normalized growth

CCn1cc(C(=O)O)c(=O)c2cc3c(cc21)OCO3
inactive: S. cerevisiae deletion strains, locus YJR066W, strain TOR1, stronger effect = lower value 0.991 | S. cerevisiae deletion strains, locus YJR075W, strain HOC1, stronger effect = lower value 1.02 and 0.993 | S. cerevisiae deletion strains, locus YKL009W, strain mrt4, stronger effect = lower value 1.01 | S. cerevisiae deletion strains, locus YKL068W, stronger effect = lower value 0.996 | S. cerevisiae deletion strains, locus YKL085W, strain MDH1 (second series), stronger effect = lower value 0.996 | S. cerevisiae deletion strains, locus YKL085W, strain MDH1, stronger effect = lower value 0.996 | S. cerevisiae deletion strains, locus YKL160W, strain elf1, stronger effect = lower value 0.961 | S. cerevisiae deletion strains, locus YKL190W, strain CNB1, stronger effect = lower value 1.01 | S. cerevisiae deletion strains, locus YKR001C, strain vps1, stronger effect = lower value 1.01 | S. cerevisiae deletion strains, locus YKR026C, strain gcn3, stronger effect = lower value 0.987 | S. cerevisiae deletion strains, locus YKR091W, strain srl3, stronger effect = lower value 0.982 | S. cerevisiae deletion strains, locus YLL001W, strain dnm1, stronger effect = lower value 0.96 | S. cerevisiae deletion strains, locus YLL026W, stronger effect = lower value 0.988 | S. cerevisiae deletion strains, locus YLL041C, strain sdh2, stronger effect = lower value 0.98 | S. cerevisiae deletion strains, locus YLR027C, strain aat2, stronger effect = lower value 0.986 | S. cerevisiae deletion strains, locus YLR039C, strain RIC1, stronger effect = lower value 1.03 | S. cerevisiae deletion strains, locus YLR058C, strain SHM2, stronger effect = lower value 1.01 | S. cerevisiae deletion strains, locus YLR102C, strain apc9, stronger effect = lower value 0.994 | S. cerevisiae deletion strains, locus YLR113W, strain HOG1, stronger effect = lower value 1.07 | S. cerevisiae deletion strains, locus YLR221C, strain rsa3, stronger effect = lower value 0.96 | S. cerevisiae deletion strains, locus YLR258W, strain gsy2, stronger effect = lower value 0.983 | S. cerevisiae deletion strains, locus YLR262C, strain YPT6 (second series), stronger effect = lower value 0.909 | S. cerevisiae deletion strains, locus YLR262C, strain YPT6, stronger effect = lower value 1.04 | S. cerevisiae deletion strains, locus YLR268W, strain sec22, stronger effect = lower value 1 | S. cerevisiae deletion strains, locus YLR320W, strain mms22, stronger effect = lower value 0.956 | S. cerevisiae deletion strains, locus YLR330W, strain CHS5, stronger effect = lower value 1.01 | S. cerevisiae deletion strains, locus YLR342W, strain FKS1 (second series), stronger effect = lower value 0.996 | S. cerevisiae deletion strains, locus YLR342W, strain FKS1, stronger effect = lower value 0.977 | S. cerevisiae deletion strains, locus YLR357W, strain rsc2, stronger effect = lower value 0.944 | S. cerevisiae deletion strains, locus YLR370C, strain arc18, stronger effect = lower value 0.964 | S. cerevisiae deletion strains, locus YLR371W, strain rom2, stronger effect = lower value 0.993 | S. cerevisiae deletion strains, locus YLR384C, strain iki3, stronger effect = lower value 0.959 | S. cerevisiae deletion strains, locus YLR418C, strain cdc73, stronger effect = lower value 1.01 | S. cerevisiae deletion strains, locus YML016C, strain PPZ1, stronger effect = lower value 1.01 | S. cerevisiae deletion strains, locus YML032C, strain rad52, stronger effect = lower value 1 | S. cerevisiae deletion strains, locus YML120C, strain ndi1, stronger effect = lower value 0.97 | S. cerevisiae deletion strains, locus YML124C, strain tub3, stronger effect = lower value 0.997 | S. cerevisiae deletion strains, locus YMR058W, strain fet3, stronger effect = lower value 0.982 | S. cerevisiae deletion strains, locus YMR078C, strain ctf18, stronger effect = lower value 1 | S. cerevisiae deletion strains, locus YMR125W, strain sto1, stronger effect = lower value 0.962 | S. cerevisiae deletion strains, locus YMR129W, stronger effect = lower value 0.989 | S. cerevisiae deletion strains, locus YMR205C, strain PFK2, stronger effect = lower value 0.946 | S. cerevisiae deletion strains, locus YMR223W, strain ubp8, stronger effect = lower value 1 | S. cerevisiae deletion strains, locus YMR231W, strain pep5, stronger effect = lower value 0.978 | S. cerevisiae deletion strains, locus YMR263W, strain SAP30, stronger effect = lower value 0.994 | S. cerevisiae deletion strains, locus YMR307W, strain GAS1, stronger effect = lower value 1.04 | S. cerevisiae deletion strains, locus YNL067W, strain RPL9B, stronger effect = lower value 1.02 | S. cerevisiae deletion strains, locus YNL071W, strain lat1, stronger effect = lower value 0.984 | S. cerevisiae deletion strains, locus YNL128W, strain TEP1, stronger effect = lower value 0.983 | S. cerevisiae deletion strains, locus YNL153C, strain GIM3, stronger effect = lower value 0.997 | S. cerevisiae deletion strains, locus YNL175C, strain NOP13, stronger effect = lower value 0.988 | S. cerevisiae deletion strains, locus YNL183C, strain NPR1, stronger effect = lower value 0.973 | S. cerevisiae deletion strains, locus YNL197C, strain WHI3, stronger effect = lower value 0.984 | S. cerevisiae deletion strains, locus YNL209W, strain ssb2, stronger effect = lower value 0.986 | S. cerevisiae deletion strains, locus YNL224C, strain SQS1, stronger effect = lower value 0.972 | S. cerevisiae deletion strains, locus YNL233W, strain BNI4, stronger effect = lower value 1.02 | S. cerevisiae deletion strains, locus YNL248C, strain rpa49, stronger effect = lower value 0.964 | S. cerevisiae deletion strains, locus YNL250W, strain rad50, stronger effect = lower value 1.01 | S. cerevisiae deletion strains, locus YNL271C, strain bni1, stronger effect = lower value 0.993 | S. cerevisiae deletion strains, locus YNL298W, strain CLA4, stronger effect = lower value 0.997 | S. cerevisiae deletion strains, locus YNL307C, strain MCK1, stronger effect = lower value 0.997 | S. cerevisiae deletion strains, locus YNL322C, strain KRE1 (second series), stronger effect = lower value 0.959 | S. cerevisiae deletion strains, locus YNR049C, strain mso1, stronger effect = lower value 0.974 | S. cerevisiae deletion strains, locus YNR052C, strain pop2, stronger effect = lower value 1 | S. cerevisiae deletion strains, locus YOL006C, strain TOP1, stronger effect = lower value 1.04 | S. cerevisiae deletion strains, locus YOL012C, strain htz1 1.19 | S. cerevisiae deletion strains, locus YOL147C, strain pex11, stronger effect = lower value 0.991 | S. cerevisiae deletion strains, locus YOR001W, strain rrp6, stronger effect = lower value 1.01 | S. cerevisiae deletion strains, locus YOR061W, strain CKA2, stronger effect = lower value 1.02 | S. cerevisiae deletion strains, locus YOR069W, strain VPS5, stronger effect = lower value 1.01 | S. cerevisiae deletion strains, locus YOR070C, strain gyp1, stronger effect = lower value 0.975 | S. cerevisiae deletion strains, locus YOR080W, strain dia2, stronger effect = lower value 0.972 | S. cerevisiae deletion strains, locus YOR083W, strain WHI5 (second series), stronger effect = lower value 0.981 | S. cerevisiae deletion strains, locus YOR083W, strain WHI5, stronger effect = lower value 0.969 | S. cerevisiae deletion strains, locus YOR106W, strain vam3, stronger effect = lower value 0.935 | S. cerevisiae deletion strains, locus YOR136W, strain idh2, stronger effect = lower value 0.997 | S. cerevisiae deletion strains, locus YOR144C, strain elg1, stronger effect = lower value 0.991 | S. cerevisiae deletion strains, locus YOR184W, strain ser1, stronger effect = lower value 0.998 | S. cerevisiae deletion strains, locus YOR231W, strain MKK1, stronger effect = lower value 1.1 | S. cerevisiae deletion strains, locus YOR265W, strain rbl2, stronger effect = lower value 0.973 | S. cerevisiae deletion strains, locus YOR270C, strain vph1, stronger effect = lower value 0.957 | S. cerevisiae deletion strains, locus YOR290C, strain snf2, stronger effect = lower value 0.976 | S. cerevisiae deletion strains, locus YOR316C, strain cot1, stronger effect = lower value 0.997 | S. cerevisiae deletion strains, locus YPL051W, strain arl3, stronger effect = lower value 0.995 | S. cerevisiae deletion strains, locus YPL055C, strain LGE1, stronger effect = lower value 0.985 | S. cerevisiae deletion strains, locus YPL078C, strain atp4, stronger effect = lower value 0.971 | S. cerevisiae deletion strains, locus YPL106C, strain sse1, stronger effect = lower value 0.936 | S. cerevisiae deletion strains, locus YPL240C, strain hsp82, stronger effect = lower value 0.992 | S. cerevisiae deletion strains, locus YPL256C, strain CLN2, stronger effect = lower value 1.09 | S. cerevisiae deletion strains, locus YPR119W, strain clb2, stronger effect = lower value 0.988 | S. cerevisiae deletion strains, locus YPR141C, strain kar3, stronger effect = lower value 0.988 | S. cerevisiae deletion strains, locus YPR163C, strain tif3, stronger effect = lower value 0.987 | S. cerevisiae deletion strains, locus YPR167C, strain met16, stronger effect = lower value 0.985 | S. cerevisiae deletion strains, strain wtn01, stronger effect = lower value 1 | S. cerevisiae strains, strain wild type, stronger effect = lower value 1.02
